# Source: PubChem
# CHRM1 antagonist – human CHRM1 antagonism; CHO-K1 hM1, Fluo-8 calcium fluorescence, ACh EC80 antagonist; hit rate 1.3% among 360,000; inhibition, % at 3 µM; P11229;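 active = percent inhibition above its own plate's cutoff, namely the mean of that plate's compound wells plus 3 SD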;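 note: peak over basal fluorescence ratio during 140 s after agonist addition; 0% = ACh EC80 plus DMSO and 100% = DMSO alone without agonist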
# Target sequence (P11229 whole entry, looked up): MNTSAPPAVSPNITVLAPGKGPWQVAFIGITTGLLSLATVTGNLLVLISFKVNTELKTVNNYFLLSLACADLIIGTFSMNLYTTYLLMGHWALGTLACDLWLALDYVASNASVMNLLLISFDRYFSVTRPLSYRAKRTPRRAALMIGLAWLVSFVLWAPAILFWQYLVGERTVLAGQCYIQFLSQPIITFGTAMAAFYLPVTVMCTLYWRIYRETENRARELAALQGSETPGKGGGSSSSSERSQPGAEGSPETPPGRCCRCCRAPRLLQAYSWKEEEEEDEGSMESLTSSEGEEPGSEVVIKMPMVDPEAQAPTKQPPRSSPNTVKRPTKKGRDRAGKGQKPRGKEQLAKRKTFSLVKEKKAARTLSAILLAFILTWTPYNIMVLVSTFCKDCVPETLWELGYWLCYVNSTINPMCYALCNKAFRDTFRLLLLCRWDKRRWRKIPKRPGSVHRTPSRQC
# M1 ag – agonists of human M1 muscarinic receptor; P11229; CHO-K1 hM1, Fluo-8 calcium fluorescence, agonist mode; 0% DMSO, 100% acetylcholine EC100; activation, % at 3 µM; hit rate 0.33% among 360,000; AID 588814;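 active = activation above the run's mean compound activation plus 3 SD, cut at about 16% in these data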;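 note: peak over basal fluorescence ratio within a 140 s kinetic read after compound addition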
# CHO-K1 Ca ag – M1 agonist counterscreen hit in parental CHO-K1 cells; hit rate 0.48% among 360,000; activation, % at 3 µM; AID 602248; Fluo-8 calcium fluorescence; scaled to maximal ATP response, vehicle zero; in the data active = activation above about 15%;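 note: untransfected CHO-K1 host cells lacking M1 receptor as counterscreen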
# CHRM1 PAM – potentiates human M1 receptor response to acetylcholine; CHO-K1 hM1, Fluo-8 calcium fluorescence, ACh EC20; 0% = ACh EC20, 100% = maximal ACh; activation, % at 3 µM; hit rate 0.088% among 360,000; P11229; in the data active = activation above about 19%, passing the limit was not always enough
# M1 PAM parental – counter-screen for M1 PAMs: effect in parental CHO-K1 cells. activation, % at 3 µM. ATP EC20, Fluo-8 calcium fluorescence; 0% at ATP EC20, 100% at ATP max. hit rate 0.02% among 360,000. AID 602247;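 active = activation above the run cutoff, the mean activation of all test compounds plus 3 SD, cut at about 40% in these data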;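 note: peak over basal fluorescence ratio in a 140 s read after ATP addition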
# CHO-K1 Ca antag – M1 antagonist counterscreen hit in parental CHO-K1 cells | inhibition, % at 3 µM | ATP-induced calcium, Fluo-8 fluorescence | hit rate 0.6% among 360,000;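 active = inhibition above a per-plate cutoff, the plate's mean sample inhibition plus 3 SD, cut at about 24% in these data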;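 note: 0% = DMSO plus EC80 ATP and 100% = DMSO alone without ATP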
# * = called active by the depositor; . = no result given. The list is not random: actives were taken first. Their share in the collection is about 2.4%.
SMILES,CHRM1 antagonist,M1 ag,CHO-K1 Ca ag,CHRM1 PAM,M1 PAM parental,CHO-K1 Ca antag
COc1ccc(S(=O)(=O)N2CCOC2CNC(=O)C(=O)NCCCN2CCOCC2)cc1 (stereo not drawn),15,-5,1,-5,9,0
N#CCN(C(=O)COC(=O)CCCNC(=O)c1ccc(Cl)cc1)c1ccccc1,21,-2,3,-9,-14,-6
Cc1ccc(N(C)S(=O)(=O)c2cc3c(cc2C)NC(=O)CO3)cc1,-3,-2,3,-6,24,-4
OCCNc1nc(NCCC2=CCCCC2)nc(N2CCOCC2)n1,2,2,1,6,15,24*
COc1ccc(/C=C/C(=O)NNc2c(F)c(F)cc(F)c2F)cc1OC,7,0,0,2,-7,25*
CCOc1ccccc1/C=N/NC(=O)c1cccc(S(=O)(=O)N(CC)CC)c1,0,-5,3,-3,15,-10
Cc1cc(C)c2c(CN3CCN(CCO)CC3)cc(=O)oc2c1,7,-7,-1,-7,-7,29*
CCOc1ccc(/C=N/NC(=O)c2nnn(-c3nonc3N)c2-c2cccs2)cc1,27,44*,34*,-2,15,0
N#Cc1cnc2nc(SCc3ccccc3)nn2c1,10,-2,0,0,-2,4
CC(=O)Nc1ccc(NC(=O)COC(=O)c2cc(S(=O)(=O)N3CCCC3)ccc2O)cc1,30*,-1,0,-15,16,-7
O=C(O)c1ccc(CN2C(=O)c3ccc(Oc4ccc([N+](=O)[O-])cc4)cc3C2=O)cc1,-11,-2,0,10,-13,15
O=C(c1[nH]ncc1-c1ccccc1)C1CO1 (stereo not drawn),-11,-1,19*,9,17,5
CCOC(=O)N1CCC(NC(=O)c2cccs2)CC1,-14,-3,1,1,18,-11
Cn1c(N2CCN(C(=O)Nc3ccc(F)cc3)CC2)nc2ccccc21,-4,-3,1,1,-3,8
CC(C)(C)OC(=O)CC[C@@H](C(=O)NCCCCCCCCCCC(=O)N1CCN(C(=O)OC(C)(C)C)CC1)n1cc(CCCCCNC(=O)OC(C)(C)C)nn1,-5,6,0,20,-4,-1
Cc1ccc(-c2cc(C(=O)N3CCN(c4ccccc4O)CC3)c3ccccc3n2)o1,42*,4,8,-14,-21,4
CCN(CC)CCN1c2ccccc2Sc2ccc3ccccc3c21,95*,-9,7,-26,-5,-7
CCOC(=O)c1c(N2C(=O)Nc3ccccc3N2O)n[nH]c1-c1cccc(Cl)c1,1,-6,0,-4,-16,24*
CN(Cc1cn[nH]c1-c1ccc(-c2ccccc2)cc1)CC1CCOCC1,-9,-5,17*,3,21,-2
Cc1cccc(C)c1NC(=O)CN1CCN(C(=O)CN2C(=O)NC3(CCCCC3C)C2=O)CC1 (stereo not drawn),-28,4,0,28*,-13,-10
Cc1cc(C)c(S(=O)(=O)Nc2ccc(O)c(Sc3ncn[nH]3)c2)cc1C,-17,-1,0,5,9,-11
CCC1CCCCN1C(=O)c1cc(COc2ccc3ncccc3c2)on1 (stereo not drawn),31,-1,16*,-13,-7,27*
Cc1ccccc1-n1c(C)n[nH]c1=S,-12,-7,0,2,7,9
O=C(Cc1ccc(F)cc1)Nc1nc(-c2ccc(F)cc2)cs1,35*,-9,6,-30,-28,3
COc1cc(/C=N/Nc2nc(Nc3ccccc3)nc(-n3nc(C)cc3C)n2)cc(OC)c1OC,26*,-5,5,-18,7,6
SMILES,CHRM1 antagonist,M1 ag,CHO-K1 Ca ag,CHRM1 PAM,M1 PAM parental,CHO-K1 Ca antag
Nc1nc2c(ncn2[C@@H]2O[C@H](CNC(=O)[C@H](N)Cc3cncn3COCc3ccccc3)[C@@H](O)[C@H]2O)c(=O)[nH]1,-14,-2,0,-2,-5,-10
CC(=O)N1CCCc2cc(S(=O)(=O)N3CCCC(C(=O)N4CCN(c5ccccc5)CC4)C3)ccc21 (stereo not drawn),2,5,16*,-6,11,-4
COc1ccc(-c2c[n+]3c4n2CCCCC4=C(c2ccc(Br)cc2)C3)cc1,35*,-15,0,-28,15,-18
CC(NC(=O)c1ccco1)C(c1cccs1)N1CCN(c2ccc(F)cc2)CC1 (stereo not drawn),51*,-9,3,-18,14,-5
CN(C)CCCCOc1ccccc1-c1ccccc1,18*,-6,0,-20,-7,24*
Cc1ccc(OCC(=O)Nc2ccc(N3CCN(C(=O)c4ccco4)CC3)cc2)cc1C,20,2,15*,-11,-10,10
CN1OC[C@@H]2CN(Cc3cc(Cl)cc(Cl)c3)[C@H](c3cccc(-c4ccccc4)c3)C[C@@H]21,-5,-2,1,5,13,-13
Cc1ccc(Cn2cc(CN3CC(N4CCN(CCO)CC4)CS3(=O)=O)nn2)cc1 (stereo not drawn),.,.,0,.,-3,4
CN(C)Cc1csc(NC(=O)Nc2ccccc2-c2ccccc2)n1,28*,-8,1,-20,-8,7
O=C(Nc1cccc(-c2nc3ccccc3s2)c1)c1cccs1,30*,-11,2,-5,6,6
O=C(COc1ccc(S(=O)(=O)N2CCCC2)cc1)NCc1ccccn1,-19,-8,10,10,20,-5
Nc1ncnc2c1ncn2[C@@H]1O[C@H](COP(=O)(O)OP(=O)(O)OP(=O)(O)O)[C@@H](O)[C@H]1O,-27,53*,37*,4,5,-1
C[C@H](CO)N1C[C@H](C)[C@H](CN(C)C(=O)NC2CCCCC2)Oc2cc(-c3cccnc3)ccc2S1(=O)=O,11,-9,0,-8,-3,3
CCNC(=O)c1cc(Br)ccc1Cl,8,-2,0,8,10,24*
C/C(=N\O)C(=O)NCc1ccncc1,3,-3,0,-8,-10,25*
Cc1cccc(N2C(=O)C(O)=C(C(=O)c3cccs3)C2c2ccc(C(C)C)cc2)n1 (stereo not drawn),-2,21*,1,2,22,-16
CC(=O)c1cnc2c(-c3ccc(Cl)cc3)cnn2c1C,-8,0,-1,6,-8,30*
